The record followed here is the supplement of paper PMC13392028.

The assay concerns PfIESI-1 RRM domain (Plasmodium falciparum ortholog aa 875-1232, GST fusion). The assay can be described thus: RBNS R-value (6-mer enrichment in protein-bound RNA vs input library) (ratio); higher = stronger binding preference; the methods of the paper give 50 / 100 / 500 nM protein instead. Summed up: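 RNA-recognition-motif regions of orthologous proteins from three Plasmodium species were expressed in E. coli as GST fusions and purified. They were incubated at room temperature with an in vitro transcribed library of random 40-mer RNA, then captured on glutathione magnetic agarose beads and washed three times. Bound RNA and input library were reverse transcribed and sequenced on a MiSeq, and 6-mers from one replicate were scored. The R-value is each motif's enrichment in bound RNA over input, computed with the Burge lab pipeline.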

The full ranking holds about 4,100 sequences; the median of “RBNS R-value (6-mer enrichment in protein-bound RNA vs input library)” is about 0.99, and the highest 2% start at about 1.4. The list comes from a sample in which the highest values are over-represented; it also holds similar and randomly drawn sequences.

On to UCUGAG, for which the “RBNS R-value” by setting is: (protein concentration: 250 nM) 1.12; (protein concentration: 500 nM) 1.1; (protein concentration: 1000 nM) 1.14.

Consider UACCCA, for which the “RBNS R-value” (protein concentration: 250 nM) was 1.07, the “RBNS R-value” (protein concentration: 500 nM) came to 1.01 and the “RBNS R-value” (protein concentration: 1000 nM) is 1.01.

As to CCAUGA, the “RBNS R-value” (protein concentration: 250 nM) turned out to be 1.4, the “RBNS R-value” (protein concentration: 500 nM) amounted to 1.43 and the “RBNS R-value” (protein concentration: 1000 nM) amounted to 1.27.

Regarding UAUUGA, the “RBNS R-value” runs as follows: (protein concentration: 250 nM) 1.07; (protein concentration: 500 nM) 1.14; (protein concentration: 1000 nM) 0.985.

Consider UCGAGA, for which the “RBNS R-value” reads like this: (protein concentration: 250 nM) 1.26; (protein concentration: 500 nM) 1.23; (protein concentration: 1000 nM) 1.22.

Turning to ACACCC, the “RBNS R-value” was determined as 1.53 (protein concentration: 250 nM), 1.28 (protein concentration: 500 nM) and 1.33 (protein concentration: 1000 nM).

Take ACUGAU: the “RBNS R-value” reads like this: (protein concentration: 250 nM) 1.89; (protein concentration: 500 nM) 2.06; (protein concentration: 1000 nM) 1.65.

For AAUGGG, the “RBNS R-value” by setting is: (protein concentration: 250 nM) 1.03; (protein concentration: 500 nM) 1.06; (protein concentration: 1000 nM) 1.03.

Take UUAUGC: the “RBNS R-value” (protein concentration: 250 nM) was 0.832, the “RBNS R-value” (protein concentration: 500 nM) stood at 0.799 and the “RBNS R-value” (protein concentration: 1000 nM) came to 0.831.

Turning to CAUGAA, the “RBNS R-value” was determined as 0.967 (protein concentration: 250 nM), 1.05 (protein concentration: 500 nM) and 1.01 (protein concentration: 1000 nM).

For CCUUUA, the “RBNS R-value” stood at 0.814 (protein concentration: 250 nM), 0.763 (protein concentration: 500 nM) and 0.779 (protein concentration: 1000 nM).

With CACCUA, the “RBNS R-value” reads like this: (protein concentration: 250 nM) 1.09; (protein concentration: 500 nM) 1.01; (protein concentration: 1000 nM) 1.01.

In the case of CCUUGG, the “RBNS R-value” was 1.13 (protein concentration: 250 nM), 1.03 (protein concentration: 500 nM) and 1.12 (protein concentration: 1000 nM).

As for UUCGAG, the “RBNS R-value” by setting is: (protein concentration: 250 nM) 1.1; (protein concentration: 500 nM) 1.12; (protein concentration: 1000 nM) 1.14.

In the case of UAGAUG, the “RBNS R-value” by setting is: (protein concentration: 250 nM) 1.1; (protein concentration: 500 nM) 1.17; (protein concentration: 1000 nM) 1.07.

As to UUAUAA, the “RBNS R-value” (protein concentration: 250 nM) was 0.747, the “RBNS R-value” (protein concentration: 500 nM) was 0.809 and the “RBNS R-value” (protein concentration: 1000 nM) was 0.749.

UAUGCG: the “RBNS R-value” by setting is: (protein concentration: 250 nM) 0.899; (protein concentration: 500 nM) 0.892; (protein concentration: 1000 nM) 0.894.

In the case of UCGGGG, the “RBNS R-value” came to 1.04 (protein concentration: 250 nM), 0.984 (protein concentration: 500 nM) and 1.05 (protein concentration: 1000 nM).

Regarding CCCGCU, the “RBNS R-value” reads like this: (protein concentration: 250 nM) 1.09; (protein concentration: 500 nM) 0.999; (protein concentration: 1000 nM) 1.04.

On to ACCGAA, for which the “RBNS R-value” runs as follows: (protein concentration: 250 nM) 1.07; (protein concentration: 500 nM) 1.11; (protein concentration: 1000 nM) 1.09.

Turning to GCCCGG, the “RBNS R-value” was found to be 1.38 (protein concentration: 250 nM), 1.2 (protein concentration: 500 nM) and 1.31 (protein concentration: 1000 nM).

As for ACUGCC, the “RBNS R-value” was determined as 1 (protein concentration: 250 nM), 0.929 (protein concentration: 500 nM) and 0.986 (protein concentration: 1000 nM).

For the sequence UAAAAC, the “RBNS R-value” reads like this: (protein concentration: 250 nM) 0.916; (protein concentration: 500 nM) 1.05; (protein concentration: 1000 nM) 0.979.

On to UGGACA, for which the “RBNS R-value” is, setting by setting: (protein concentration: 250 nM) 0.973; (protein concentration: 500 nM) 0.993; (protein concentration: 1000 nM) 0.99.

Take GAUUGA: the “RBNS R-value” is, setting by setting: (protein concentration: 250 nM) 1.61; (protein concentration: 500 nM) 1.69; (protein concentration: 1000 nM) 1.43.

For CAUGGC, the “RBNS R-value” runs as follows: (protein concentration: 250 nM) 1.03; (protein concentration: 500 nM) 0.999; (protein concentration: 1000 nM) 1.03.

Turning to GAUUCG, the “RBNS R-value” (protein concentration: 250 nM) is 1.43, the “RBNS R-value” (protein concentration: 500 nM) came out at 1.44 and the “RBNS R-value” (protein concentration: 1000 nM) was found to be 1.31.

In the case of GCCCUG, the “RBNS R-value” (protein concentration: 250 nM) was found to be 1.19, the “RBNS R-value” (protein concentration: 500 nM) amounted to 1.1 and the “RBNS R-value” (protein concentration: 1000 nM) came out at 1.14.

With ACGCCU, the “RBNS R-value” reads like this: (protein concentration: 250 nM) 1.07; (protein concentration: 500 nM) 0.995; (protein concentration: 1000 nM) 1.03.

Take CCCGAA: the “RBNS R-value” (protein concentration: 250 nM) amounted to 1.44, the “RBNS R-value” (protein concentration: 500 nM) is 1.33 and the “RBNS R-value” (protein concentration: 1000 nM) stood at 1.35.

Turning to AGAGAG, the “RBNS R-value” runs as follows: (protein concentration: 250 nM) 1.19; (protein concentration: 500 nM) 1.25; (protein concentration: 1000 nM) 1.24.

For AAUUCG, the “RBNS R-value” reads like this: (protein concentration: 250 nM) 0.99; (protein concentration: 500 nM) 1.06; (protein concentration: 1000 nM) 1.02.

Turning to CAAAGA, the “RBNS R-value” reads like this: (protein concentration: 250 nM) 1.13; (protein concentration: 500 nM) 1.21; (protein concentration: 1000 nM) 1.2.

Consider UACAAA, for which the “RBNS R-value” came out at 0.828 (protein concentration: 250 nM), 0.904 (protein concentration: 500 nM) and 0.843 (protein concentration: 1000 nM).

GCUGAG: the “RBNS R-value” reads like this: (protein concentration: 250 nM) 1.09; (protein concentration: 500 nM) 1.07; (protein concentration: 1000 nM) 1.1.
